The source of these data is PubChem BioAssay (NCATS).

Where “and” joins values, the source holds several entries; their conditions need not be identical. Equal values may be shown once. Unmarked numbers belong to inactive results. Inconclusive results are not listed. Calls of active or inactive are those of the source. Calls come from the whole dose curve; as a rule, active = well fitted curve in the direction sought with a large enough effect; inconclusive = small, poorly fitted or top-dose-only effect, or another doubt; inactive = no such curve, though single readings can be large; an effect the other way counts as inactive or inconclusive. Numbered stars: 1 amine (or outer) side, 2 acyl side, 3 side chain; on linkers, the order of the positions; unused ones are H or OH. Bridge positions count the residues as written; N and C are the ends. Square brackets hold non-standard residues; d marks the D form. Peptide text beside a SMILES is read from it. I, II: the chains in the order shown. Actinocin(9to1) = Cc1c2oc3c(C)ccc(C(=O)[*:1])c3nc-2c(C(=O)[*:2])c(N)c1=O; NMeV = CN[C@H](C(=O)O)C(C)C; Sar = CNCC(=O)O

The nature of assay [1]: qHTS assay for measurement of the activity of small molecule inhibitors on Zika virus induced Caspase-3 activity in human iPSC derived neural progenitor cells (hNPCs) (AID 1224857). Note: % of control where 0% means no effect; nearly all actives have a fitted effect of over 65% in size. The essentials:
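In medium with heparin 2 ug/ml and cyclopamine 2 uM, hNPCs (350 cells/well) received compound for one hour and then Zika virus at 2 FFU/cell; caspase activity was measured by Caspase-Glo 3/7 luminescence 6 h post-infection.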

The nature of assay [2]: qHTS assay to identify small molecule inhibitors of chordoma cells - UCH-1 (AID 1259355). Note: % is set by controls: 0 for no effect and ±100 for the full control effect; nearly all actives have a fitted effect of over 55% in size. The essentials:
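Screening used approved and investigational drugs in 15-point titration against 800 seeded cells per well. A fixed combination of auranofin with camptothecin, doxorubicin, rubitecan and topotecan followed compound addition, and growth was scored by CellTiter-Glo after 48hr.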

Assay [3] is described as follows: qHTS assay to identify small molecule inhibitors of chordoma cells - UCH-2 (AID 1259356). Note: series mostly up to about 46 µM; % is set by controls: 0 for no effect and ±100 for the full control effect.
A short description of assay [4]: qHTS Assay for Identifying Gametocytocidal Compounds (AID 743244).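 For max response: % is set by controls: 0 for no effect and ±100 for the full control effect; actives lower the fluorescent signal which means gametocytes are killed.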 Note: potency is the fitted concentration of half-maximal effect. The following applies: P. falciparum 3D7 stage III-V gametocytes, alamarBlue, 72 h; max response: active compounds read low. The essentials: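 In this qHTS viability screen, late-stage 3D7 gametocytes are incubated with compound for 72 h, then with alamarBlue for 24 h; reduced resorufin fluorescence marks killing.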

Assay [5] can be described thus: qHTS assay for measurement of the activity of small molecule inhibitors on Zika virus induced Caspase-3 activity in human astrocytoma cells (AID 1224859).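 Note: plate controls were ZIKV-infected untreated cells for no effect and uninfected cells for full effect.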 An outline of the steps:
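A cell-based luminescent caspase-3/7 assay used SNB-19 cells infected with ZIKV (2 FFU/cell) for 6 h following 1 h compound pretreatment.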

Assay [6] can be described thus: qHTS assay for cell viability of the p53RE-bla HCT-116 cell line (AID 743292). Note: % is set by controls: 0 for no effect and ±100 for the full control effect; nearly all actives have a fitted effect of over 55% in size. An outline of the steps: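 After plating at 4,000 cells per well and a 5 h rest at 37 C, HCT-116 cells carrying p53RE-bla received test chemicals in DMSO. Sixteen hours later at 37 C, CellTiter-Glo was added and luminescence recorded following 30 min at room temperature.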
A short description of assay [7]: qHTS assay for cell viability of HEK293 cells (AID 743288). Note: % is set by controls: 0 for no effect and ±100 for the full control effect; nearly all actives have a fitted effect of over 50% in size. The settings on record: ATP luminescence (CellTiter-Glo), 18 h, active compounds read low. The essentials: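 Viable-cell counts were inferred from luciferase-based ATP content in HEK293 cells seeded at 2,000/well, pre-incubated ≥5 h, then dosed with DMSO-solubilised compounds for 18 h at 37 C.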

Turning to `CCCCCCCCCCCCCCNCCO`, the compound was classed as inactive in assay [1]. In addition, the Potency entry in assay [2] and in assay [3] was “inactive” in each case.

Take `COc1cc(-c2ccc(=O)[nH]n2)ccc1OC(F)F`: the max response in assay [4] is -3.31%. Moreover, the result in assay [1] and in assay [5] was inactive. Also, in assay [3], the Potency entry was “inactive”.

Turning to `CCN(CC)CCOC(=O)C(c1ccccc1)C1CCCCC1` (stereo not drawn), in assay [4], the max response is 15%. The call in assay [1] and in assay [5] was inactive. The Potency result in assay [3] is “inactive”.

As for `Cc1c2oc3c(C)ccc(C(=O)N[C@@H]4C(=O)N[C@H](C(C)C)C(=O)N5CCC[C@H]5C(=O)N(C)CC(=O)N(C)[C@@H](C(C)C)C(=O)O[C@@H]4C)c3nc-2c(C(=O)N[C@@H]2C(=O)N[C@H](C(C)C)C(=O)N3CCC[C@H]3C(=O)N(C)CC(=O)N(C)[C@@H](C(C)C)C(=O)O[C@@H]2C)c(N)c1=O` (I: T[dV]P[Sar][NMeV] / II: T[dV]P[Sar][NMeV]; ester I:1-I:C, II:1-II:C; linker I:N-II:N via Actinocin(9to1)), the Potency in assay [4] is 0.0708 µM (active). The compound was classed as inactive in assay [6], in assay [1] and in assay [5]. For the same compound, the Potency result in assay [3] is “inactive”.

Turning to `CC(=O)O[C@]1(C(C)=O)CC[C@H]2[C@@H]3C[C@H](C)C4=CC(=O)CC[C@]4(C)[C@H]3CC[C@@]21C`, the outcome in assay [6], in assay [1] and in assay [5] was inactive. The Potency entry in assay [3] is “inactive”.

In the case of `CNC(=O)CN(CCN(CCN(CC(=O)[O-])CC(=O)NC)CC(=O)[O-])CC(=O)[O-].O.[Gd+3]`, the max response in assay [4] is 14.6% and -8.14%. For the same compound, the outcome in assay [1] and in assay [5] was inactive.

As to `C[C@H]1C[C@H]2[C@@H]3CCC4=CC(=O)C=C[C@]4(C)[C@@]3(Cl)[C@@H](O)C[C@]2(C)[C@@]1(O)C(=O)CO`, the max response in assay [4] was 3.92%; in assay [7], -18.8%. The outcome in assay [6], in assay [1] and in assay [5] was inactive. Besides, the Potency entry in assay [3] is “inactive”.

Take `O=c1[nH]c(=O)n([C@H]2CCCO2)cc1F`: the max response in assay [4] was -0.456%. Also, the call in assay [1] and in assay [5] was inactive.

`CC(=O)Oc1ccc(C(c2ccc(OC(C)=O)cc2)c2ccccn2)cc1`: the max response was 7.87% in assay [4] and -9.96% in assay [7]. In addition, the compound was called inactive in assay [1] and in assay [5]. Besides, the Potency result in assay [3] was “inactive”.

For `Oc1ccc(Cl)cc1Sc1cc(Cl)ccc1O`, in assay [4], the max response was 6.07%. Further, the result in assay [6], in assay [1] and in assay [5] was inactive. In addition, the Potency result in assay [3] is “inactive”.

Consider `C[C@]12C=CC(=O)C=C1CC[C@@H]1[C@@H]2[C@@H](O)C[C@@]2(C)[C@H]1CC[C@]2(O)C(=O)CO`, for which the max response in assay [4] was 0.844%. Further, the result in assay [1] and in assay [5] was inactive. Besides, the Potency entry in assay [3] was “inactive”.

For `CC(=O)N/N=C/c1ccc([N+](=O)[O-])o1`, the Potency in assay [4] was 31.6 µM (active). The result in assay [1] and in assay [5] was inactive.

Regarding `CC(C)(C)NC(=O)[C@@H]1CN(Cc2cccnc2)CCN1C[C@@H](O)C[C@@H](Cc1ccccc1)C(=O)N[C@H]1c2ccccc2C[C@H]1O`, in assay [4], the max response was 5.54%. Further, the compound was classed as inactive in assay [1] and in assay [5].

In the case of `Nc1ccc(C(=O)O)cc1`, the results for the max response in assay [4] and in assay [7] were -1.31% and 7.36%, respectively. In addition, the compound was called inactive in assay [6], in assay [1] and in assay [5]. Besides, the Potency entry in assay [3] is “inactive”.
